The supplement of paper PMC7411054

Experiments:
Experiment in all cases: phenotypically active (imaging signature differs from DMSO and reproducible) at any of 0.3-9 uM (binary (1 = active, 0 = inactive)); higher = active
Details in all cases: treatment time: 24 h
A549-ACTB-RAB5A = test system: A549-ACTB-RAB5A
Procedure, shortened: (§1)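 Fifteen gene-edited A549, HepG2 and WPMY1 reporter lines (BFP segmentation plus GFP and RFP/FusionRed markers) were treated at 0.3, 1, 3 or 9 µM for 24 h, four wells each, then imaged live. Live-cell features per well were normalised to DMSO control wells. Deviation required ≥3 of 4 wells beyond the 95th percentile of DMSO Euclidean distances, and reproducibility required median replicate Pearson correlation above the 95th percentile of non-replicates. Phenotypic activity needed both criteria.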

A549-CANX-COX4 = test system: A549-CANX-COX4
Procedure, shortened: as §1

A549-GM130-SQSTM1 = test system: A549-GM130-SQSTM1
Procedure, shortened: as §1

A549-TP53BP1-CLTA = test system: A549-TP53BP1-CLTA
Procedure, shortened: as §1

A549-TUBA1B-RELA = test system: A549-TUBA1B-RELA
Procedure, shortened: as §1

HepG2-ACTB-RAB5A = test system: HepG2-ACTB-RAB5A
Procedure, shortened: as §1

HepG2-CANX-COX4 = test system: HepG2-CANX-COX4
Procedure, shortened: as §1

HepG2-GM130-SQSTM1 = test system: HepG2-GM130-SQSTM1
Procedure, shortened: as §1

HepG2-TP53BP1-CLTA = test system: HepG2-TP53BP1-CLTA
Procedure, shortened: as §1

HepG2-TUBA1B-RELA = test system: HepG2-TUBA1B-RELA
Procedure, shortened: as §1

WPMY1-ACTB-RAB5A = test system: WPMY1-ACTB-RAB5A
Procedure, shortened: as §1

WPMY1-CANX-COX4 = test system: WPMY1-CANX-COX4
Procedure, shortened: as §1

WPMY1-GM130-SQSTM1 = test system: WPMY1-GM130-SQSTM1
Procedure, shortened: as §1

WPMY1-TP53BP1-CLTA = test system: WPMY1-TP53BP1-CLTA
Procedure, shortened: as §1

WPMY1-TUBA1B-RELA = test system: WPMY1-TUBA1B-RELA
Procedure, shortened: as §1

Measured: phenotypically active

CC(C(=O)O)c1cccc(C(=O)c2ccccc2)c1 (stereo not given) [ketoprofen]
inactive: A549-ACTB-RAB5A 0 | A549-CANX-COX4 0 | A549-GM130-SQSTM1 0 | A549-TP53BP1-CLTA 0 | A549-TUBA1B-RELA 0 | HepG2-ACTB-RAB5A 0 | HepG2-CANX-COX4 0 | HepG2-GM130-SQSTM1 0 | HepG2-TP53BP1-CLTA 0 | HepG2-TUBA1B-RELA 0 | WPMY1-ACTB-RAB5A 0 | WPMY1-CANX-COX4 0 | WPMY1-GM130-SQSTM1 0 | WPMY1-TP53BP1-CLTA 0 | WPMY1-TUBA1B-RELA 0

CC(C)C(=O)c1c(C(C)C)nn2ccccc12 [Ibudilast]
inactive: A549-ACTB-RAB5A 0 | A549-CANX-COX4 0 | A549-GM130-SQSTM1 0 | A549-TP53BP1-CLTA 0 | A549-TUBA1B-RELA 0 | HepG2-ACTB-RAB5A 0 | HepG2-CANX-COX4 0 | HepG2-GM130-SQSTM1 0 | HepG2-TP53BP1-CLTA 0 | HepG2-TUBA1B-RELA 0 | WPMY1-ACTB-RAB5A 0 | WPMY1-CANX-COX4 0 | WPMY1-GM130-SQSTM1 0 | WPMY1-TP53BP1-CLTA 0 | WPMY1-TUBA1B-RELA 0

CC1(C)CCC(c2ccc(Cl)cc2)=C(CN2CCN(c3ccc(C(=O)NS(=O)(=O)c4ccc(N[C@H](CCN5CCOCC5)CSc5ccccc5)c(S(=O)(=O)C(F)(F)F)c4)cc3)CC2)C1 [navitoclax]
inactive: A549-ACTB-RAB5A 0 | A549-CANX-COX4 0 | A549-GM130-SQSTM1 0 | A549-TP53BP1-CLTA 0 | A549-TUBA1B-RELA 0 | HepG2-ACTB-RAB5A 0 | HepG2-CANX-COX4 0 | HepG2-GM130-SQSTM1 0 | HepG2-TP53BP1-CLTA 0 | HepG2-TUBA1B-RELA 0 | WPMY1-ACTB-RAB5A 0 | WPMY1-CANX-COX4 0 | WPMY1-GM130-SQSTM1 0 | WPMY1-TP53BP1-CLTA 0 | WPMY1-TUBA1B-RELA 0

O=C1NC(=O)C(c2ccccc2)(c2ccccc2)N1 [phenytoin]
inactive: A549-ACTB-RAB5A 0 | A549-CANX-COX4 0 | A549-GM130-SQSTM1 0 | A549-TP53BP1-CLTA 0 | A549-TUBA1B-RELA 0 | HepG2-ACTB-RAB5A 0 | HepG2-CANX-COX4 0 | HepG2-GM130-SQSTM1 0 | HepG2-TP53BP1-CLTA 0 | HepG2-TUBA1B-RELA 0 | WPMY1-ACTB-RAB5A 0 | WPMY1-CANX-COX4 0 | WPMY1-GM130-SQSTM1 0 | WPMY1-TP53BP1-CLTA 0 | WPMY1-TUBA1B-RELA 0

COc1ccc2c(c1)N(C(C)=O)[C@H]1[C@@H]3CO[C@H](C)[C@@H]4CN5CC[C@]21[C@@H]5C[C@H]34 [Strychnospermine]
inactive: A549-ACTB-RAB5A 0 | A549-CANX-COX4 0 | A549-GM130-SQSTM1 0 | A549-TP53BP1-CLTA 0 | A549-TUBA1B-RELA 0 | HepG2-ACTB-RAB5A 0 | HepG2-CANX-COX4 0 | HepG2-GM130-SQSTM1 0 | HepG2-TP53BP1-CLTA 0 | HepG2-TUBA1B-RELA 0 | WPMY1-ACTB-RAB5A 0 | WPMY1-CANX-COX4 0 | WPMY1-GM130-SQSTM1 0 | WPMY1-TP53BP1-CLTA 0 | WPMY1-TUBA1B-RELA 0

COC(=O)c1c(C)cc(OC(=O)c2c(C)cc(O)c(C=O)c2O)c(C)c1O [Atranorin]
inactive: A549-ACTB-RAB5A 0 | A549-CANX-COX4 0 | A549-GM130-SQSTM1 0 | A549-TP53BP1-CLTA 0 | A549-TUBA1B-RELA 0 | HepG2-ACTB-RAB5A 0 | HepG2-CANX-COX4 0 | HepG2-GM130-SQSTM1 0 | HepG2-TP53BP1-CLTA 0 | HepG2-TUBA1B-RELA 0 | WPMY1-ACTB-RAB5A 0 | WPMY1-CANX-COX4 0 | WPMY1-GM130-SQSTM1 0 | WPMY1-TP53BP1-CLTA 0 | WPMY1-TUBA1B-RELA 0

NC(=O)C(c1ccccc1)(c1ccc(F)cc1)c1ccc(F)cc1 [senicapoc]
inactive: A549-ACTB-RAB5A 0 | A549-CANX-COX4 0 | A549-GM130-SQSTM1 0 | A549-TP53BP1-CLTA 0 | A549-TUBA1B-RELA 0 | HepG2-ACTB-RAB5A 0 | HepG2-CANX-COX4 0 | HepG2-GM130-SQSTM1 0 | HepG2-TP53BP1-CLTA 0 | HepG2-TUBA1B-RELA 0 | WPMY1-ACTB-RAB5A 0 | WPMY1-CANX-COX4 0 | WPMY1-GM130-SQSTM1 0 | WPMY1-TP53BP1-CLTA 0 | WPMY1-TUBA1B-RELA 0

O=C(c1ccccc1)c1ccc2n1CCC2C(=O)O (stereo not given) [ketorolac]
inactive: A549-ACTB-RAB5A 0 | A549-CANX-COX4 0 | A549-GM130-SQSTM1 0 | A549-TP53BP1-CLTA 0 | A549-TUBA1B-RELA 0 | HepG2-ACTB-RAB5A 0 | HepG2-CANX-COX4 0 | HepG2-GM130-SQSTM1 0 | HepG2-TP53BP1-CLTA 0 | HepG2-TUBA1B-RELA 0 | WPMY1-ACTB-RAB5A 0 | WPMY1-CANX-COX4 0 | WPMY1-GM130-SQSTM1 0 | WPMY1-TP53BP1-CLTA 0 | WPMY1-TUBA1B-RELA 0

COc1ccc2cc(CCC(C)=O)ccc2c1 [nabumetone]
inactive: A549-ACTB-RAB5A 0 | A549-CANX-COX4 0 | A549-GM130-SQSTM1 0 | A549-TP53BP1-CLTA 0 | A549-TUBA1B-RELA 0 | HepG2-ACTB-RAB5A 0 | HepG2-CANX-COX4 0 | HepG2-GM130-SQSTM1 0 | HepG2-TP53BP1-CLTA 0 | HepG2-TUBA1B-RELA 0 | WPMY1-ACTB-RAB5A 0 | WPMY1-CANX-COX4 0 | WPMY1-GM130-SQSTM1 0 | WPMY1-TP53BP1-CLTA 0 | WPMY1-TUBA1B-RELA 0

CC(=O)[C@H]1CC[C@H]2[C@@H]3CCC4=CC(=O)CC[C@]4(C)[C@H]3CC[C@]12C [progesterone]
inactive: A549-ACTB-RAB5A 0 | A549-CANX-COX4 0 | A549-GM130-SQSTM1 0 | A549-TP53BP1-CLTA 0 | A549-TUBA1B-RELA 0 | HepG2-ACTB-RAB5A 0 | HepG2-CANX-COX4 0 | HepG2-GM130-SQSTM1 0 | HepG2-TP53BP1-CLTA 0 | HepG2-TUBA1B-RELA 0 | WPMY1-ACTB-RAB5A 0 | WPMY1-CANX-COX4 0 | WPMY1-GM130-SQSTM1 0 | WPMY1-TP53BP1-CLTA 0 | WPMY1-TUBA1B-RELA 0

CC[C@H](C)C(=O)O[C@H]1C[C@H](O)C=C2C=C[C@H](C)[C@H](CC[C@@H](O)C[C@@H](O)CC(=O)O)[C@H]21 [pravastatin]
inactive: A549-ACTB-RAB5A 0 | A549-CANX-COX4 0 | A549-GM130-SQSTM1 0 | A549-TP53BP1-CLTA 0 | A549-TUBA1B-RELA 0 | HepG2-ACTB-RAB5A 0 | HepG2-CANX-COX4 0 | HepG2-GM130-SQSTM1 0 | HepG2-TP53BP1-CLTA 0 | HepG2-TUBA1B-RELA 0 | WPMY1-ACTB-RAB5A 0 | WPMY1-CANX-COX4 0 | WPMY1-GM130-SQSTM1 0 | WPMY1-TP53BP1-CLTA 0 | WPMY1-TUBA1B-RELA 0
